# Lassa entry inh: qHTS for Inhibitors of binding or entry into cells for Lassa Virus. Lassa virus pseudotype entry inhibition, cell reporter. AID 540256, 2011. Potency, µM (titrated, usually from 37.9 µM), without a hit: at the top dose activity change, negative = inhibition, hits mostly inhibitors. 1.2% of 300,000 active; calls by dose curve; tested in HEK293 cells; also: potency is read from the fitted curve at half-maximal effect; nearly all actives have a fitted effect of over 50% in size
# HCV inhibitor: qHTS Assay for Inhibitors of Hepatitis C Virus (HCV); Huh7.5.1 HCVcc-Cre infection, luciferase reporter, 44 h; Potency, µM (top dose mostly 41.8 µM), for the others: at the highest dose activity change, negative = inhibition, most hits filed as inhibitors; 3.4% of 340,000 active; AID 651820, 2012; also: potency is read from the fitted curve at half-maximal effect
#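 1,000 cells/well; 4 h culture; + compound; + HCVcc-Cre (~0.5 moi); 44 h; luciferase substrate, RT 15 min; read 15 sec.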
# HCMV inh: qHTS Assay for inhibitors of the human cytomegalovirus (HCMV) | HFF cells, HCMV-luciferase reporter, 72 h; stronger effect = lower value | activity change, negative = inhibition, % at 57.5 µM | 4.5% of 410,000 active | AID 1259415, 2018; in the data active = activity change below about -60%; inconclusive = no clear call, values can overlap the other calls; inactive = above about -39%
#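 After 16 h attachment at 37C, HFF cells received test compound and HCMV-luciferase (1 PFU/cell); reporter luminescence read 72 h later, data normalized against buffer-only and known inhibitor Salinomycin.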
# Pf growth 96h: Primary qHTS for delayed death inhibitors of the malarial parasite plastid, 96 hour incubation; P. falciparum luciferase reporter growth, 96 h; Potency, µM (top dose mostly 28.7 µM), inactives show at the highest dose activity change, negative = inhibition, most hits filed as inhibitors; 6.9% of 320,000 active; also: potency is read from the fitted curve at half-maximal effect
#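 Delayed-death screen, second-generation endpoint: infected erythrocytes, 2% hematocrit, 0.05% parasitemia final; 96 hours at 37 C, 5% CO2; luciferase detection reagent; luminescence decrease equals reduced growth.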
# MARV entry inh: qHTS for inhibitors of binding or entry into cells for Marburg Virus. Marburg virus pseudotyped entry inhibition, cell reporter. Potency, µM (series often up to 37.8 µM), inactives show at the top dose activity change, negative = inhibition, most hits filed as inhibitors. 1.8% of 300,000 active. AID 540276, 2011; calls by dose curve; tested in HEK293 cells; also: potency is read from the fitted curve at half-maximal effect
# Pf growth 48h: Primary qHTS for delayed death inhibitors of the malarial parasite plastid, 48 hour incubation; P. falciparum luciferase growth in erythrocytes, 48 h; Potency, µM (doses to about 28.7 µM), for inactives: at the top dose activity change, negative = inhibition, most hits filed as inhibitors; 5.9% of 310,000 active; AID 504832, 2011; also: potency is read from the fitted curve at half-maximal effect
#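 Growth was read as firefly luciferase luminescence after a 48 h, 37 C, 5% CO2 exposure of compounds to reporter-bearing P. falciparum cultures (0.1% parasitemia, 2% hematocrit final) in Albumax-supplemented RPMI 1640.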
# An asterisk follows results filed as active; ? = inconclusive; . = no result given; + = active, no number; [ ] = another dose, or the depositor's remark. The list is not random: actives were taken first. Their share in the collection is about 14%. Unless noted, calls follow the shape of the dose curve; as a rule, active = well fitted inhibition curve with a large enough effect; inconclusive = small, poorly fitted or top-dose-only effect, or another doubt; inactive = no such curve, though single readings can be large or run the other way. % is scaled to controls: 0 for no effect and ±100 for the full control effect.
SMILES,Lassa entry inh,HCV inhibitor,HCMV inh,Pf growth 96h,MARV entry inh,Pf growth 48h
C=CCc1cccc(C=Nc2cc(Br)ccc2O)c1O,?,-24%,-28,12µM*,-22%,?
CC(C)C(NC(=O)CSCc1ccc([N+](=O)[O-])cc1)C(C)C,0%,-14%,?,19%,?,?
CCOC(=O)c1ccc(NC(=O)Nc2ccon2)cc1,.,-1%,+,-3%,.,-1%
CCOc1cc(/C=C/c2cc(C(F)(F)F)[nH]c(=O)n2)ccc1O,?,-10%,-98*,22%,?,?
Cc1noc(/C=C/N(C)C)c1S(=O)(=O)N1CCCC(C(=O)NCc2ccccc2Cl)C1 (stereo not drawn),-9%,?,-98*,5%,-3%,?
CCCc1cc(=O)oc2cc(C)cc(OCC(=O)Nc3ccccn3)c12,.,?,-24,0.66µM*,.,0.93µM*
COc1ccccc1CN1COc2ccc3c(C)cc(=O)oc3c2C1,12%[46.1 µM],.,6,.,.,.
O=C(NCCCc1ccccc1)N1CCOCC1,3%[46.1 µM],-3%,3,2%,?,13%
COc1ccc2cc(CNc3ccc(C)cc3)c(=O)n(CC(=O)Nc3ccc(C)cc3Cl)c2c1,2%[46.1 µM],.,17,.,.,.
Cn1c(=O)c2c(SCc3ccccn3)nc(C3CC3)nc2n(C)c1=O,.,-4%,-39,19%,.,26%
O=C(CCS(=O)(=O)c1ccccc1)Nc1ccc(-c2nc3ccccc3s2)cc1,?,?,-21,0%,14µM*,81%
COc1ccccc1NC(=O)Nc1nc(CC(=O)N2CCN(c3ccc(F)cc3)CC2)cs1,?,11µM*,-23,?,11µM*,9.3µM*
COC(=O)c1sccc1S(=O)(=O)Nc1ccc(C(O)(C(F)(F)F)C(F)(F)F)cc1,.,.,22,.,.,.
CCN(CC)P(=O)(Nc1ccc(C)cc1Br)c1ccc(N(C)C)cc1NC(=O)c1ccco1 (stereo not drawn),.,?,-78*,?,11µM*,?
COc1cc(OC)cc(C(=O)Nc2nc(CC(=O)NCc3ccccc3OC)cs2)c1,?,?,-11,?,?,?
O=C(CCc1c[nH]c2ccccc12)N1CCN(c2ccc(O)cc2)CC1,?,?,-65*,?,?,?
CCN1CCN(c2cc(C)c3cc(NC(=O)c4ccccc4F)ccc3n2)CC1,?,.,7,4.7µM*,?,.
CCOc1ccc(CC(=O)Nc2c(C(=O)c3ccc(Cl)cc3)oc3ccccc23)cc1OCC,1%[46.1 µM],.,-23,.,?,.
FC(F)Oc1ccc(NC(=S)NC2CCSc3ccccc32)cc1 (stereo not drawn),-23%,-19%,-82*,-23%,-29%,2%
O=C1[C@@H]2Cc3c([nH]c4ccccc34)C(c3ccc(Cl)cc3)N2C(=O)CN1CCO (stereo partly drawn),.,15%,30,10%,.,?
CC(=O)c1ccc(N2CCN(C(=S)Nc3ccccc3F)CC2)cc1,1%,11%,-3,?,0%,?
Cc1ccccc1CN1CCCNC1=O,-3%,5%,24,.,3%,.
Cc1cccc(NC(=O)N2C[C@H]3C[C@@H](C2)c2cccc(=O)n2C3)c1,.,-58%,8,19%,.,5%
N=c1n(N)c2ccccc2n1CC(=O)c1ccc(Br)cc1,?,13µM*,38,76%,?,73%
COc1ccc(/C=C/c2cc(C(F)(F)F)[nH]c(=O)n2)cc1OC,?,-9%,-95*,-10%,10%[46.1 µM],?
O=C(Cn1nnc(-c2ccccc2)n1)c1ccccc1,?,1%,-22,?,23%,8%
Cc1ccc(C2(CCNS(=O)(=O)c3ccc(C)cc3)CCOC(C(C)C)C2)cc1 (stereo not drawn),?,-9%,-22,?,6.5µM*,?

# Bioassay records from PubChem BioAssay.
